Activity calls are given as the source filed them.

One assay concerns the target Albumin (Bos taurus) (UniProt P02769). Briefly: compounds binding labelled BSA control protein – biochemical, small-molecule microarray, Alexa647 label, 635/667 nm fluorescence, artefact control for SMM control protein annotation, profiling panel (AID 1118).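 Also: score merges 667 nm emission intensity and signal-to-noise per printed compound spot.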 The note with it: BSA-A647 binding, fluorescence 635 nm, higher = more signal.
Assay [1] in a line: probe aXIP binding to arrayed compounds – biochemical, NeuroSMM set, 635/667 nm fluorescence, primary screen (AID 1119).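 Also: probe is the protein aXip251-270 applied at 1 µg/mL to compound-printed slides; binding of probe to printed compounds measured as 667 nm fluorescence plus signal to noise.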 The settings on record: small-molecule microarray, higher = more signal, called active from +8 up or from −8 down.
Assay [2] can be described thus: probe aNOTCH3 binding on compound microarray – biochemical, small-molecule microarray, 635/667 nm fluorescence, primary screen (AID 1120).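 Also: probe is a biotin-tagged antibody raised against NOTCH3 rather than NOTCH3 protein; score merges spot fluorescence near 667 nm with spot signal to noise.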 The settings on record: higher = more signal.
A short description of assay [3]: probe aNOTCH2 binding on compound microarray – biochemical, small-molecule microarray, 635/667 nm fluorescence, primary screen (AID 1121).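 Also: score merges feature fluorescence read at 667 nm with its signal to noise.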 The note with it: higher = more signal.
In assay [4] the target is Carbonic anhydrase 2 (Homo sapiens) (UniProt P00918). Put plainly: compounds binding carbonic anhydrase 2 – biochemical, small-molecule microarray, Alexa647-labelled CAII, profiling panel (AID 1122). The note with it: CAII-A647 binding fluorescence, higher = more signal.
Assay [5] is described as follows: COS7 lysate on small-molecule microarray, probe aHis, 635 nm (AID 1123).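 Also: z-score combines 667nm fluorescence intensity with signal-to-noise per printed compound spot.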 The settings on record: COS7 cell lysate, fluorescence, higher = more signal.
Assay [6] can be described thus: probe aLAP1 signal on lysate-treated microarray – cell lysate, small-molecule microarray, COS7 lysate, primary screen (AID 1124).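 Also: lysate comes from COS7 cells expressing LAP1 and is applied at 0.3 µg/mL; score merges spot fluorescence near 667 nm with signal-to-noise over triplicate slides.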 The note with it: probe aLAP1, fluorescence, higher = more signal.
The next assay relates to Sam68 (KHDRBS1). Briefly: compounds binding KHDRBS1 protein – biochemical, small-molecule microarray, 635 nm fluorescence, primary screen (AID 1125).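 Also: score merges 667 nm channel intensity with signal to noise over triplicate slides.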 The settings on record: higher = more signal.
Assay [7] deals with Chordin-like protein 2 (CHRDL2). Briefly: compounds binding chordin-like 2 – biochemical, small-molecule microarray, 635 nm fluorescence, primary screen (AID 1126).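 Also: printed compound slides probed with Chrdl2 protein at 4 µg/mL for 1 h at 4 C; score merges 667 nm emission intensity with signal to noise over three replicate slides.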 The note with it: fluorescence 635 nm, higher = more signal.
Assay [8] addresses Concanavalin-A (Canavalia ensiformis) (UniProt P02866). Put plainly: compounds binding concanavalin A lectin – biochemical, small-molecule microarray, Alexa647 label, 635 nm, artefact control for SMM control protein annotation, primary screen (AID 1127).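 Also: z combines 667 nm emission intensity with signal-to-noise across three replicate slides.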 The settings on record: ConA-A647 binding fluorescence, higher = more signal.
The nature of assay [9]: compounds binding Alexa647 anti-His antibody – biochemical, small-molecule microarray, 635 nm fluorescence, artefact control for SMM control protein annotation, primary screen (AID 1128).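 Also: score merges feature fluorescence with signal-to-noise for each printed compound spot.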 The settings on record: higher = more signal.
Assay [10] deals with Human papillomavirus type 1a E7 protein (residues 1-88). Briefly: HPV1a E7 small-molecule binders, primary screen, biochemical, small-molecule microarray, residues 1-88, 635 nm (AID 1129). The settings on record: small-molecule microarray binding, fluorescence 635 nm; higher = more signal.
The target in assay [11] is Focal adhesion kinase 1 (Homo sapiens) (UniProt Q05397). Briefly: PTK2 protein binding on printed compound slides – biochemical, small-molecule microarray, 635/667 nm fluorescence, BSA, DTT, primary screen (AID 1130).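 Also: composite of spot emission at 667 nm and signal to noise over triplicate slides.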 The note with it: 635 nm fluorescence, higher = more signal.
Assay [12] has as its system Fibrinogen (Alexa647-labelled). Put plainly: Alexa647-fibrinogen binding to printed small molecules – biochemical, small-molecule microarray, 635/667 nm fluorescence, artefact control for SMM control-protein annotation, profiling panel (AID 1131).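 Also: z-score merges 667 nm fluorescence with per-spot signal-to-noise over triplicate slides.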 The note with it: fibrinogen-A647 binding fluorescence, higher = more signal.
Assay [13] addresses Follistatin (Homo sapiens) (UniProt P19883). Briefly: FST protein binding to printed compounds – biochemical, small-molecule microarray, 635/667 nm fluorescence, primary screen (AID 1132). The settings on record: 635 nm fluorescence, higher = more signal.
The target of assay [14] is Fibroblast growth factor 2 (Homo sapiens) (UniProt P09038). Put plainly: basic fibroblast growth factor binding to printed compounds – biochemical, small-molecule microarray, 635/667 nm fluorescence, primary screen (AID 1133). The settings on record: FGF2, fluorescence 635/667, higher = more signal.
The nature of assay [15]: JC-1 mitochondrial potential readout, lung cancer cells – cell-based, A549, JC-1 fluorescence, basal, 24 h, 100 nL, profiling panel (AID 1138).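 Also: A549 lung adenocarcinoma cells under basal conditions with no added stimulus; test concentration not given here.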 The settings on record: higher = more signal.
The subject of a further assay is Lefty1. Put plainly: Lefty1 protein binding to printed compounds – biochemical, small-molecule microarray, 635/667 nm fluorescence, primary screen (AID 1139). The note with it: fluorescence 635/667, higher = more signal.
Assay [16] deals with wheat germ agglutinin (Triticum aestivum), Alexa647-labelled. Put plainly: Alexa647-WGA lectin binding to printed small molecules – biochemical, small-molecule microarray, 635/667 nm fluorescence, artefact control for SMM control-protein annotation, profiling panel (AID 1140).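 Also: score merges 667 nm feature emission with signal to noise over triplicate slides.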 The note with it: WGA-A647 binding, 635 nm fluorescence, higher = more signal.
Assay [17] has as its target Luciferin 4-monooxygenase (Photinus pyralis) (UniProt P08659). Put plainly: inhibition of purified Photinus pyralis luciferase – biochemical, luminescence, purified enzyme, 2006 set, primary screen (AID 1141).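 Also: cell-free assay with purified firefly luciferase at 100 ng per well in PBS; test concentration not given here.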 The note with it: purified firefly luciferase, SteadyGlo luminescence, 30 min; higher = more signal, called active from +8 up or from −8 down.

Sequence of Luciferin 4-monooxygenase (Photinus pyralis) (P08659 whole entry, looked up): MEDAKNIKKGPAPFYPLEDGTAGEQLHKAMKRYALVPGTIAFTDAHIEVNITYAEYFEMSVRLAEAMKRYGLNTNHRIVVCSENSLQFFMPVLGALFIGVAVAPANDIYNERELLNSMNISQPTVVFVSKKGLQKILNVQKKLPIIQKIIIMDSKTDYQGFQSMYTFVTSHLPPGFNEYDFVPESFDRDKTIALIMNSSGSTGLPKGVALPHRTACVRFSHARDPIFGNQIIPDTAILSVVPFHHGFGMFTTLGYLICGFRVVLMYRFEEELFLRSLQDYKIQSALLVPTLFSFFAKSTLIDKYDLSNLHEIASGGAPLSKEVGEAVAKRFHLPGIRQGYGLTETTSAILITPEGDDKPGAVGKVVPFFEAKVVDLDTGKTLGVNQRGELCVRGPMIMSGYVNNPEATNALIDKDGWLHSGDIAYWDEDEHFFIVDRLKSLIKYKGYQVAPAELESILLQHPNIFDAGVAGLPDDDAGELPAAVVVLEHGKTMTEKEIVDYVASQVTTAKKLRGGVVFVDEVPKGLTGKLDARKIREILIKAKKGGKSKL
Sequence of Focal adhesion kinase 1 (Homo sapiens) (Q05397 whole entry, looked up): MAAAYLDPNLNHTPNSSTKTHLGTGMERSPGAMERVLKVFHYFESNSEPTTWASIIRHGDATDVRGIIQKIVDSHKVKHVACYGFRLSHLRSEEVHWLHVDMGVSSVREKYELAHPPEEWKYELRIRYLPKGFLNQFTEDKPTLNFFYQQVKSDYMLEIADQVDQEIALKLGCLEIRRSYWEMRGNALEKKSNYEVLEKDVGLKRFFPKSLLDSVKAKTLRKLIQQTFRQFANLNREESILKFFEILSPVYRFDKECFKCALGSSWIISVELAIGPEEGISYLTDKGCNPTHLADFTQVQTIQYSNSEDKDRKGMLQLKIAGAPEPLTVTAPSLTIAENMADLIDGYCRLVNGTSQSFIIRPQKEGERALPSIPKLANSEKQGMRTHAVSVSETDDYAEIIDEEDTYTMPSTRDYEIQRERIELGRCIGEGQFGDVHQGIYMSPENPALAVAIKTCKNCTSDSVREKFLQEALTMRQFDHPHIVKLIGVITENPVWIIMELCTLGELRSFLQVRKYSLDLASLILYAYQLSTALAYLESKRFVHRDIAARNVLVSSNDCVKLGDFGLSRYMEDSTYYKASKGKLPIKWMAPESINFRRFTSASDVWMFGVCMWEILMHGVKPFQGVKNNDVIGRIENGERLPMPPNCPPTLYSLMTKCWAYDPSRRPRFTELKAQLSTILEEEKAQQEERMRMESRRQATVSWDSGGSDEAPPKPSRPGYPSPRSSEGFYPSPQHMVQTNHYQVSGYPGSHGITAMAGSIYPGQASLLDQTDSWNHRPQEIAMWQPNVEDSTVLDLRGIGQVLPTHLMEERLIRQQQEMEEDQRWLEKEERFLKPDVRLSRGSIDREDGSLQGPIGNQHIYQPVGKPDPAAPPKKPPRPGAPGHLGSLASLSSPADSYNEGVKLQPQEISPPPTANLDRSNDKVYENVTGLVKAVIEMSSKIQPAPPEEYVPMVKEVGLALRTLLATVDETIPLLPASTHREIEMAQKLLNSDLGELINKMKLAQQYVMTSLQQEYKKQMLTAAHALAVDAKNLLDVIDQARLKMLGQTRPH
Sequence of Albumin (Bos taurus) (P02769 whole entry, looked up): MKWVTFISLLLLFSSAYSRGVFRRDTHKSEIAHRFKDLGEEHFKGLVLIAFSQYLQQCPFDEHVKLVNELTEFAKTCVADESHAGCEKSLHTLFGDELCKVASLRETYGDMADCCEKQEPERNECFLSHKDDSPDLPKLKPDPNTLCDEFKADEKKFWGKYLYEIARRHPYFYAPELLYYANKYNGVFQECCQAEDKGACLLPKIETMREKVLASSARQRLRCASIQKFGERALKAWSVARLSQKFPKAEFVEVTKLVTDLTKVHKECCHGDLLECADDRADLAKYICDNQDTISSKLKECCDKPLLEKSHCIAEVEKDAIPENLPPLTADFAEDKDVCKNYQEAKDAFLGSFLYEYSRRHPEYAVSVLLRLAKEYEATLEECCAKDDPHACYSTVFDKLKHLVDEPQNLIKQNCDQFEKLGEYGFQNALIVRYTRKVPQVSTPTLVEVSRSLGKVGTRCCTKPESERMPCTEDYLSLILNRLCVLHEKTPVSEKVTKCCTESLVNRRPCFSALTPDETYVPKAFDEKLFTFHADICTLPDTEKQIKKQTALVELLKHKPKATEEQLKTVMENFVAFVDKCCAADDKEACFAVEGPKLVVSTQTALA
Sequence of Fibroblast growth factor 2 (Homo sapiens) (P09038 whole entry, looked up): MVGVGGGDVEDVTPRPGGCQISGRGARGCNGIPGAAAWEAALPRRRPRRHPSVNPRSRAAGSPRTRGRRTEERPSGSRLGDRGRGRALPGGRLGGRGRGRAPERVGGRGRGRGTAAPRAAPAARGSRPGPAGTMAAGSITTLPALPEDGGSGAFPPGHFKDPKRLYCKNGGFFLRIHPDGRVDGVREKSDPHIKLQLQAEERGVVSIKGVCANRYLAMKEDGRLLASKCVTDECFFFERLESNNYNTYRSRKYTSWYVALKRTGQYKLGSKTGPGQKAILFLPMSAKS
Sequence of Concanavalin-A (Canavalia ensiformis) (P02866 whole entry, looked up): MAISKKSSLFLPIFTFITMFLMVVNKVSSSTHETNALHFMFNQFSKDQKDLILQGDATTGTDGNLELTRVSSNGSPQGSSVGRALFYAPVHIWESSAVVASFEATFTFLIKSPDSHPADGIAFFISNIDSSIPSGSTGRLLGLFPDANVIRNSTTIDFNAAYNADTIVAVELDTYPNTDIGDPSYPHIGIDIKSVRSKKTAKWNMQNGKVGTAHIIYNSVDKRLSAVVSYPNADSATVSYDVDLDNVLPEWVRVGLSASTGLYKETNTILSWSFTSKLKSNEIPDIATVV
Sequence of Follistatin (Homo sapiens) (P19883 whole entry, looked up): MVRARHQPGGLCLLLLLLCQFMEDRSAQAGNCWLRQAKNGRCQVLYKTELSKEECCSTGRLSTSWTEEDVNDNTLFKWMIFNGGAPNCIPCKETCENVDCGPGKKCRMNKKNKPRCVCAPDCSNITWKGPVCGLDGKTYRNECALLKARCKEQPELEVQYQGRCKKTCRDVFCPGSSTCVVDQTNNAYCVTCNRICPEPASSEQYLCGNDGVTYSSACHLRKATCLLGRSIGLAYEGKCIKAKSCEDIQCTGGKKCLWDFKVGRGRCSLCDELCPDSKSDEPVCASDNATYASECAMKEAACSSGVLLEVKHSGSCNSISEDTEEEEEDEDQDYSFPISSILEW

On to `COCCOC(=O)N1C(=O)[C@@]2(c3ccccc31)[C@H](C(=O)N1CCCCCCC1)[C@H]1C(=O)O[C@H](c3ccccc3)[C@H](c3ccccc3)N1[C@@H]2c1ccccc1OCCO`, for which the composite z-score in the assay with Albumin (Bos taurus) came out at 0.911; in assay [2], 1.5; in [3], 0.699; in assay [4] it was 0.838; in assay [5] it was 3.32; in [6], 1.19. Besides, the composite z-score with Sam68 (KHDRBS1) amounted to 1.29; in assay [7], 1.32; in [8], 1.2; in assay [9], 2.04; in assay [10] it was 1.27; in assay [11], 1.26. Besides, the composite z-score came to 0.802 in [12]; 1.47 in [13]; 0.662 in assay [14]; 1.47 with Lefty1; 1.53 in [16]. For the same compound, the composite Z-score in [1] was 3.89 (inactive). Moreover, the z-score in [15] was -0.647; in [17] it was 0.131 (inactive).

Take `CC(C)NC(=O)[C@@]1(c2ccc([N+](=O)[O-])cc2)CC(=O)N(C(C)C)[C@@H]1c1ccc(CO)cc1`: the composite z-score is 0.697 with Albumin (Bos taurus); -0.399 in assay [2]; -0.176 in assay [3]; 0.718 in assay [4]; 0.859 in [5]; 0.723 in [6]. The composite z-score in the assay with Sam68 (KHDRBS1) is 0.0001; in assay [7], -1.66; in assay [8], -0.0183; in [9] it was 0.0052; in assay [10], -0.0933; in [11] it was -1.05. The composite z-score in assay [12] is -0.961; in assay [13] it was -0.849; in assay [14], -1.23; in the assay with Lefty1, -0.554; in assay [16], 0.516. Further, the composite Z-score in [1] was 0.461 (inactive). Besides, the z-score is 1.3 in assay [15] and -0.979 (inactive) in assay [17].

Consider `[N-]=[N+]=Nc1ccccc1C[C@]1(C(=O)N2CCCCC2)N=C(c2ccc(OCCCO)cc2)O[C@H]1c1ccccc1N=[N+]=[N-]`, for which the composite z-score with Albumin (Bos taurus) is 0.94; in [2], 0.311; in assay [3], 0.252; in assay [4] it was 0.623; in assay [5], 2.91; in assay [6], 1.17. In addition, the composite z-score in the assay on Sam68 (KHDRBS1) is 1.29; in assay [7] it was -0.292; in [8], 0.979; in [9], 1.6; in assay [10], 1.24; in [11], 0.544. In addition, the composite z-score in assay [12] is 0.945; in assay [13], 1.18; in assay [14], 0.806; in the assay with Lefty1 it was -0.105; in assay [16], 0.811. Further, the composite Z-score in [1] is 0.121 (inactive). The z-score in [15] was 0.591; in assay [17], -3.15 (inactive).

Regarding `CC(=O)NCCCC[C@@H]1NC(=O)[C@@H]2C[C@H](C(=O)NCCCCCC[N+](C)(C)C)[C@H](c3cccc(OCCO)c3)N2C1=O`, the composite z-score is -0.384 in the assay with Albumin (Bos taurus); 0.163 in assay [2]; -0.0896 in assay [3]; 0.675 in [4]; 1.53 in assay [5]; 0.348 in assay [6]. For the same compound, the composite z-score came out at 1.22 in the assay on Sam68 (KHDRBS1); 1.13 in [7]; 1.09 in assay [8]; 2.89 in [9]; 1.17 in assay [10]; 0.202 in [11]. Besides, the composite z-score in assay [12] was 0.416; in [13], 1.39; in assay [14], 1.69; in the assay with Lefty1, 1.26; in assay [16] it was 0.548. In addition, in assay [1], the composite Z-score was 0.13 (inactive). For the same compound, the z-score is -0.972 in assay [15] and 0.364 (inactive) in assay [17].

On to `CCCNC(=O)[C@@]1(C)c2ccccc2C(=O)N(Cc2cc(C(F)(F)F)cc(C(F)(F)F)c2)[C@H]1c1ccc(CO)cc1`, for which the composite z-score was -0.549 with Albumin (Bos taurus); -0.198 in assay [2]; -0.114 in [3]; 0.671 in assay [4]; 1.68 in [5]; 0.458 in assay [6]. Moreover, the composite z-score was 0.356 in the assay with Sam68 (KHDRBS1); -1.08 in assay [7]; -0.082 in [8]; 2.41 in assay [9]; 0.903 in [10]; 0.147 in assay [11]. Besides, the composite z-score in [12] was 0.267; in assay [13], 0.127; in [14] it was 0.68; in the assay with Lefty1 it was -0.524; in assay [16], 0.463. For the same compound, the composite Z-score in [1] is 0.147 (inactive). The z-score is -0.704 in [15] and 0.517 (inactive) in [17].

These data come from PubChem BioAssay.
